This is a sample that favours compounds with a hit; in the whole collection about 19% have one here.
IL-1B inflam inh – qHTS for Inhibitors of Inflammasome Signaling: IL-1-beta AlphaLISA Primary Screen | THP-1 LPS/ATP IL-1B secretion, AlphaLISA, 16 h; active compounds read low | 360,000 compounds, 4.7% hits | AID 743279, 2014 | activity change, % at 57.5 µM; in the data active = activity change below about -50%; inconclusive = mostly about -30% to -49%; also: % is scaled to controls: 0 for no effect and ±100 for the full control effect
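THP-1 cells pretreated 1 hr with compounds (up to 57.5 uM final), then stimulated with LPS (250 ng/mL final) plus ATP (1.25 mM final); secreted IL-1B measured by AlphaLISA after 16 hr, decreased signal indicating inhibition.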
HepG2 tox – qHTS for Inhibitors of TGF-b: Cytotox Counterscreen; HepG2 CAGA-GFP viability, ATP luminescence, 18 h; Potency, µM (doses to about 46.1 µM), for inactives: top-dose activity change, negative = cytotoxicity, actives largely listed as cytotoxic; 410,000 compounds, 0.76% hits; AID 588856, 2011; also: potency is read from the fitted curve at half-maximal effect
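CellTiter-Glo luminescence gave cytotoxicity after 18 hours at 37 degrees C. The cells were HepG2 CAGA-GFP in 1% FBS DMEM, stimulated with 500 pg/mL TGF-beta after compound addition. %Activity was normalised to no-cell wells (complete cell-killing) and DMSO (no toxicity), and curves were fitted and classified.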
DT40 TDP1 no CPT – qHTS for Inhibitors of human tyrosyl-DNA phosphodiesterase 1 (TDP1): qHTS in cells in absence of CPT; DT40 Tdp1-/- hTDP1 cells, no CPT, ATP luminescence, 48 h; Potency, µM (top dose mostly 46.2 µM), without a hit: at the top dose activity change, negative = growth inhibition, actives largely listed as inhibitors; 420,000 compounds, 15% hits; AID 686978, 2013; also: potency is read from the fitted curve at half-maximal effect; % is scaled to controls: 0 for no effect and ±100 for the full control effect; nearly all actives have a fitted effect of over 55% in size
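DT40 Tdp1-/-;hTDP1 cells, no CPT (DMSO vehicle only), 400 cells/well; compounds pin-transferred; ≥48 hr, 37 °C; CellTiter-Glo 30 min RT dark, luminescence read.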
S-ASM inh – Inhibitors of Secretory Acid Sphingomyelinase (S-ASM): qHTS; Sphingomyelin phosphodiesterase (Homo sapiens), P17405; placental ASM, HMU-PC fluorogenic substrate, 60 min; Potency, µM (doses to about 57.5 µM), inactives show at the top dose activity change, negative = inhibition, most hits filed as inhibitors; 340,000 compounds, 0.006% hits; AID 504937, 2011; also: potency is read from the fitted curve at half-maximal effect
Target sequence (P17405 47-631 limits assumed): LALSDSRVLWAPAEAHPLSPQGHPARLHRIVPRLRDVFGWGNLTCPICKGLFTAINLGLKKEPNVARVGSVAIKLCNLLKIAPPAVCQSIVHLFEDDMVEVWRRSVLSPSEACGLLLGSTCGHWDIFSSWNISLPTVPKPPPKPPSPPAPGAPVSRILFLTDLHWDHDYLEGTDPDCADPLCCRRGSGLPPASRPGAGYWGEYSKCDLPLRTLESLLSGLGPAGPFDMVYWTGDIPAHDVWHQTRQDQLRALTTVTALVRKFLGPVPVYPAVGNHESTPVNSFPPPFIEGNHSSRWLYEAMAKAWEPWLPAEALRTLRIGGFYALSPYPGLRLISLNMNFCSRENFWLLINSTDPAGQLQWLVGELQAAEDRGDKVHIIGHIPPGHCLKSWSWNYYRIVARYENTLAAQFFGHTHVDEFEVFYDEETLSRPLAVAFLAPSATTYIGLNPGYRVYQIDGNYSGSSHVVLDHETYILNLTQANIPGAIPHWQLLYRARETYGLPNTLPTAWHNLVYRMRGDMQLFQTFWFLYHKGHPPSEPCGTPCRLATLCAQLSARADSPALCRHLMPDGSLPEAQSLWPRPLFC
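HMU-PC0 cleavage (9 uM final) by human placental ASM, 60 min at 37 °C following 10 min compound exposure at RT; stopped at pH 10, fluorescence Ex 386/Em 447 nm.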
TGFb inhibitor – qHTS for Inhibitors of TGF-b | HepG2 CAGA-GFP TGF-b/SMAD3 reporter, GFP fluorescence, 18 h; TGF-beta stimulated, 500 pg/mL final | Potency, µM (top dose mostly 46.1 µM), for inactives: at the top dose activity, negative = inhibition, most hits filed as inhibitors | 410,000 compounds, 1.2% hits; also: potency is read from the fitted curve at half-maximal effect; % is scaled to controls: 0 for no effect and ±100 for the full control effect; nearly all actives have a fitted effect of over 65% in size
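GFP signal (ex488/em500-530) from TGF-beta-stimulated HEPG2 CAGA-GFP cells, 500 pg/mL final, 18 h at 37 degrees C in DMEM plus 1% FBS, normalized to unstimulated and DMSO-stimulated controls.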
TDP1 cell CPT – qHTS for Inhibitors of human tyrosyl-DNA phosphodiesterase 1 (TDP1): qHTS in cells in presence of CPT; chicken DT40 Tdp1-/-;hTDP1 cells + 20 nM CPT, ATP luminescence, 48 h; Potency, µM (top dose mostly 46.2 µM), for the others: at the top dose activity change, negative = growth inhibition, most hits filed as inhibitors; 420,000 compounds, 12% hits; AID 686979, 2013; also: potency is read from the fitted curve at half-maximal effect; % is scaled to controls: 0 for no effect and ±100 for the full control effect; nearly all actives have a fitted effect of over 55% in size
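Cell growth measured by CellTiter-Glo luminescence after a minimum 48 h, 37 C compound exposure with 20 nM CPT in Tdp1-knockout DT40 cells stably expressing hTDP1, seeded 400/well; qHTS titration format.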
Numbers without * were called inactive; i = inactive; ? = inconclusive; . = no result given. Unless noted, calls follow the shape of the dose curve; as a rule, active = well fitted curve in the direction sought with a large enough effect; inconclusive = small, poorly fitted or top-dose-only effect, or another doubt; inactive = no such curve, though single readings can be large; an effect the other way counts as inactive or inconclusive.

SMILES	IL-1B inflam inh	HepG2 tox	DT40 TDP1 no CPT	S-ASM inh	TGFb inhibitor	TDP1 cell CPT
CCC1(C2=CCCCC2)C(=O)NC(=O)N=C1N (stereo unspecified)	24.7	7.9%	-13.3%	-0.9%	10.2%	-14.1%
CCn1cc(/C=N\NC(=O)c2cc(-c3ccccc3OC)nc3ccccc23)c(C)n1	-1.9	-14.1%	16.4µM*	-0.7%	3.2%	?
COc1ccc(C2C(C)C(=O)C(C)C(c3ccc(OC)cc3)N2N=O)cc1 (stereo unspecified)	-1.5	0.8%	?	?	-5.9%	-14.5%
CCOP(=O)(Nc1cccc2oc(=O)c3ccccc3c12)OCC	13.5	-3.9%	?	33.0%	-12.2%	?
COc1ccc2nc(Sc3c([N+](=O)[O-])nc(C)n3Cc3ccccc3)[nH]c2c1	-80.2*	-31.9%	23.1µM*	25.6%	?	18.4µM*
Cc1csc(-c2nc3ccccc3n2C(C(=O)NC(C)(C)C)c2cc3ccccc3o2)c1 (stereo unspecified)	-18.5	.	14.6µM*	.	.	?
CCOCCCNC(=O)c1ccc2c(c1)ncn2-c1ccccc1OC	-13.4	-2.9%	?	-0.2%	3.7%	?
CCCCCCCCCCCCCC[n+]1ccc(C)cc1	.	.	0.376µM*	.	.	0.422µM*
O=[N+]([O-])c1ccccc1NC1CCN(Cc2ccccc2)CC1	?	-28.3%	-26.2%	-11.4%	0.0%	-1.8%
Cn1c(/C=C/c2ccc(Cl)cc2Cl)c([N+](=O)[O-])c(=O)n(C)c1=O	-4.4	-13.6%	5.17µM*	-13.6%	-2.3%	8.2µM*
Cc1ccccc1-c1cc(NCc2cccnc2)ncn1	.	.	9.8%	.	.	-5.7%
CCc1nc2ccc(C(=O)Nc3ccc(Cl)c(Cl)c3)cn2c1N(C)Cc1ccc(OC)cc1	-61.5*	-44.1%	?	.	11.2µM*	16.4µM*
COC(=O)C[C@H]1C=C[C@H](NC(=O)C2CCOCC2)[C@@H](CO)O1	23.5	.	3.4%	.	.	6.1%
CC(C)C(=O)N(c1cc2sc(=O)oc2c2ccccc12)S(=O)(=O)c1cccs1	-18.2	-41.9%	11.6µM*	-4.3%	?	18.4µM*
Cc1cc(=O)[nH]c2nnc(SCc3ccc(C(F)(F)F)cc3)n12	.	-20.4%	4.5%	.	?	19.4%
COc1ccc(C)c(-n2c(N)cc(=O)n(Cc3ccccc3)c2=O)c1	0.0	-23.9%	-10.5%	5.0%	-5.6%	-3.0%
O=C(CSc1nnc(COc2ccccc2)o1)NCCc1ccccc1	-0.3	-75.1%	7.31µM*	-1.1%	-7.6%	8.2µM*
COCCNC(=O)c1ccc2c(c1)ncn2-c1cc(C)ccc1OC	.	-9.3%	-11.7%	.	-3.3%	-24.8%
N[C@@H](Cc1ccccc1)C(=O)N1CCC(C(=O)NCC(=O)NCC(=O)O)CC1	-8.5	-0.1%	2.1%	-0.1%	-0.2%	-1.3%
COc1cc(NS(=O)(=O)c2ccc(N/C=C\C(=O)c3ccc(OC)c(OC)c3)cc2)nc(OC)n1	13.9	21.8%	?	i	25.4%	?
O=c1c2c3c(sc2nc2n1CCCCC2)CCCC3	-0.8	-31.7%	-19.9%	3.1%	-3.1%	23.1µM*
C[C@@H]1CN(C(=O)c2nc3ccc(Cl)cn3c2CNCC[C@@H]2C[C@@H]3C=C[C@H]2C3)C[C@H](C)O1	-2.7	2.4%	?	0.8%	0.8%	?
CC(C)(C)c1ccc(C(=O)N2CCC2(C)C(=O)NS(=O)(=O)c2ccc(C#N)cc2)cc1 (stereo unspecified)	4.7	-31.0%	2.6%	.	-8.8%	-8.5%
O=C(N/N=C/c1ccc(OC(=O)c2cccs2)cc1)c1cccc(F)c1	-12.5	0.1%	20.6µM*	-2.3%	-1.6%	23.1µM*
CCc1ccc(CNc2ccc3c(c2)ncn3CC)cc1	-57.2*	1.9%	?	-4.3%	5.0%	?
SMILES	IL-1B inflam inh	HepG2 tox	DT40 TDP1 no CPT	S-ASM inh	TGFb inhibitor	TDP1 cell CPT
O=C(CSc1nnc(-c2ccccn2)n1Cc1ccco1)c1ccccc1	-8.5	-8.7%	?	-3.4%	-9.2%	?
COc1ccc(CNC(=O)c2cn(Cc3ccc(S(=O)(=O)N(C)C)cc3)c(=O)s2)cc1	-22.6	-18.9%	?	.	-15.2%	?
CCOc1ccc(CN2CCN(Cc3cn(CC)nc3C)CC2CCO)cc1 (stereo unspecified)	14.6	0.2%	6.3%	1.0%	1.2%	15.5%
COc1cc(NC(=O)c2ccc(-c3cccc([N+](=O)[O-])c3)o2)ccc1NC(=O)C(C)C	10.5	-45.7%	20.6µM*	-1.9%	0.0%	?
COC(=O)c1cccc(Cn2c(Cl)c(/C=N/NC(=O)c3ccccc3Cl)sc2=O)c1	-9.4	-17.4%	?	-3.9%	7.5%	?
N#CC1(NC(=O)CSc2nnc(-c3ccccc3F)n2N)CCCCC1	-8.0	5.1%	-15.6%	0.9%	-3.8%	-0.3%
Cn1nnnc1Sc1ncnc2scc(Br)c12	.	-37.3%	.	0.8%	2.24µM*	.
CCn1c2ccccc2c2cc(/C=N/n3cn[nH]c3=S)ccc21	-11.9	-50.0%	?	8.8%	?	?
O=C(Nc1nnc(-c2cc(Cl)ccc2Cl)o1)c1ccc2c(c1)OCCO2	.	1.7%	16.4µM*	.	3.5%	?
Cc1ccc(C(C)CCN2CCOc3ccc(CN4CCOCC4)cc3C2)o1 (stereo unspecified)	.	.	-16.2%	.	.	0.3%
Cn1c(=O)c2c(nc(CN3CCN(Cc4ccccc4)CC3)n2Cc2cccc(Cl)c2)n(C)c1=O	-20.1	-25.2%	16.4µM*	2.6%	-11.6%	23.1µM*
Cc1cc(C=O)c(C)n1-c1sc2c(c1C(=O)O)CCCC2	7.2	-4.1%	-24.3%	5.4%	?	-2.3%
COCCN1CCN(C(=O)C2CCC(=O)N(Cc3ccccc3OC)C2)CC1 (stereo unspecified)	i	21.5%	-2.8%	-1.3%	-6.9%	-16.8%

Screening results as filed in PubChem.
